Records with an inconclusive call do not appear. The source made the active and inactive calls. Calls come from the whole dose curve; as a rule, active = well fitted cell-killing curve with a large enough effect; inconclusive = small, poorly fitted or top-dose-only effect; inactive = flat fitted curve, though single readings scatter.

A short description of the experiment: Cell Viability - LYMP2-026 (AID 989).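 Note: cells exposed to compound for 24 h at 37 °C; nearly all actives have a fitted effect of over 50% in size.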 Particulars: LYMP2-026 lymphoblastoid cell viability, qHTS; series mostly up to 92.2 µM. An excerpt:
NIH Chemical Genomics Center [NCGC]
NIH Molecular Libraries Screening Centers Network [MLSCN]
National Institutes of Environmental Health Sciences [NIEHS]
National Toxicology Program [NTP]
We have developed a 1536-well cell-based assay for quantitative high throughput screening (qHTS) against a number of cell lines to determine in vitro cytotoxicity of small molecules. This particular assay uses a human lymphoblastoid cell line (LYMP2-026) purchased from Coriell Institute for Medical Research.
NCGC Assay Protocol Summary:
The CellTiter-Glo luminescent cell viability assay (Promega) is a homogeneous method to measure the number of viable cells in culture. The end point readout of this assay is based on quantitation of intracellular ATP, an indicator of metabolic activity, using the luciferase reaction. Luciferase catalyzes the oxidation of beetle Luciferin to oxyluciferin and light in the presence of ATP. The luminescent signal is proportional to amount of ATP present.
Using the CellTiter-Glo luminescent cell viability assay, the amount of cellular ATP was measured in the lymphoblastoid cell line with complete culture medium following compound treatment for 24 hours. The assay was performed in opaque white Kalypsys 1536-well plates. In the screen, tetraoctylammonium bromide was used as positive control. Library compounds were measured for their ability to cause acute toxicity in the cell line, as reflected by a decrease in intracellular ATP levels, in a concentration-dependent manner. […] AC50 values were determined from concentration-response data modeled with the standard Hill equation.
qHTS protocol for CellTiter Glo lymphoblastoid cellular assay
[Step] [Parameter] [Value] [Description]
1. Reagent; 5 uL; 2500 lymphoblastoid cells/well
2. Time; 5 hr; 37 C incubation
4. Controls; 23 nL; Tetraoctylammonium bromide 6.4pM to 92 uM
5. Time; 24 hr; 37 C incubation
6. Reagent; 5 uL; CellTiter Glo reagent
7. Time; 30 min; Room Temperature
8. Detection; Luminescence; Viewlux plate reader
Keywords: cell viability, cytotoxicity, lymphoblastoid cell line, luminescence, NTPHTS, NTPHTS_NCGC, NIEHS, DSSTox, MLSMR, MLSCN, NIH Roadmap, qHTS, NCGC
(Quantitative high-throughput screening tests each substance at several concentrations.)
Turning to `Cc1ccc(Br)cc1`, the outcome was inactive.
Consider `CCCC=O`, for which the outcome was inactive.
The result for `FC(F)(F)c1cccc(Cl)c1` reads “inactive”; that for `CN(C)CCCCl`, “inactive”; that for `NCCCCCCN`, “inactive”.
As for `CC1CCC2CC1C2(C)C` (stereo not given), the compound was classed as inactive.
The result for `Nc1ccccc1S(=O)(=O)O` reads “inactive”; that for `COc1ccccc1[N+](=O)[O-]`, “inactive”; that for `COc1cccc2sc(N)nc12`, “inactive”.
As to `Cc1ccc(S(=O)(=O)NC2CCCCC2)cc1`, the compound was called inactive.
Regarding `Cc1ccc([N+](=O)[O-])c(N)c1`, the outcome was inactive.
For `Cc1cccc(C)c1[N+](=O)[O-]`, the compound was called inactive.
Next, `CCc1ccccc1`: “inactive”; `CCCCOCCOCCSC#N`: “inactive”.
As to `CC(=O)c1ccccc1[N+](=O)[O-]`, the compound was classed as inactive.
Next, `CSCCC=O`: “inactive”; `CC(=O)OCCC(C)C`: “inactive”; `Cc1cccc2sc(N)nc12`: “inactive”.
Regarding `CC1CCCO1` (stereo not given), the result was inactive.
Regarding `O=[N+]([O-])c1ccc(Cl)cc1Cl`, the compound was classed as inactive.
Next, `Cc1cc(C(=O)O)ccc1[N+](=O)[O-]`: “inactive”; `CC(C)(c1cc(Br)c(OCC(Br)CBr)c(Br)c1)c1cc(Br)c(OCC(Br)CBr)c(Br)c1` (stereo not given): “inactive”; `Cc1ccc(C)c(N)c1`: “inactive”.
Next, `Nc1nc2ccccc2[nH]1`: “inactive”; `Cc1ccco1`: “inactive”; `C=CCCCCCCC=C`: “inactive”.
The result for `NC(=O)NC(N)=O` reads “inactive”.
`C=CCCC`: the call was inactive.
For the compound `Nc1ccc(F)cc1F`, the result was inactive.
The result for `O=C1NC(=O)c2cc([N+](=O)[O-])ccc21` reads “inactive”; that for `OC/C(Br)=C(\Br)CO`, “inactive”.
Next, `CC/C(C)=N/O`: “inactive”; `CC=C(Cl)Cl`: “inactive”; `Nc1cccc2c(=O)[nH][nH]c(=O)c12`: “inactive”.
The result for `O=C(O)c1ccc(Cl)c(Cl)c1` reads “inactive”; that for `C=CCn1c(=O)n(CC=C)c(=O)n(CC=C)c1=O`, “inactive”.
In the case of `CC(C=O)Cc1ccc(C(C)(C)C)cc1` (stereo not given), the call was inactive.
For `COC(=O)c1ccccc1`, the compound was classed as inactive.
With `Oc1cccc(Nc2ccccc2)c1`, the outcome was inactive.
In the case of `CCCCCO`, the compound was classed as inactive.

The values are drawn from PubChem BioAssay (NCATS).
